Most compounds without a hit are left out; they make up all but 1.8% or so of the library.
EWS-Fli inh – EWS/Fli-driven NR0B1 reporter inhibitors, primary screen, A673 cells, NR0B1 luciferase, luminescence, MLPCN library | viability-normalised | inhibition, % at 12.6 µM | 350,000 tested, 0.67% active | AID 651661, 2012;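 active means mean inhibition of at least 50% after viability correction, with every replicate also passing that limit; inconclusive means mean reaches 50% but only one of two replicates passes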;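 further: firefly luciferase signal divided by Alamar Blue viability fluorescence both relative to DMSO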
RAD52 inh – RAD52 DNA annealing inhibitors, primary screen, biochemical, FRET, single point, set 2. DNA repair protein RAD52 homolog (Homo sapiens), P43351. recombinant RAD52 DNA annealing, FRET fluorescence. inhibition, % at 18.7 µM. 360,000 tested, 0.46% active. AID 651710, 2012;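 active means every replicate showing at least 50% inhibition; inconclusive means mean inhibition at least 50% but not in every replicate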
GSIS activator – GLuc luminescence reporter in INS-1E cells, primary screen for activators of glucose-dependent secretion of insulin | 370,000 tested, 0.61% active | activation, % at 16.6 µM | AID 743287, 2014 | INS-1E GLuc reporter insulin secretion, 2-3 h;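 active means lowest replicate activation of at least 40%, so every replicate reaches that level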;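 further: 0% = median of neutral control wells and 100% = median of IBMX positive control wells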
F508del corr – F508del CFTR correction, initial screen, CFBE line, single point. 350,000 tested, 0.36% active. CFBE cells, YFP halide quenching; stimulated with forskolin plus potentiator P3; % fluorescence drop versus neutral controls. activity (quench increase), % at 7.58 µM;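 active means mean added fluorescence quench of at least 8% versus neutral control, with both replicates also reaching 8%; inconclusive means only one of the mean or replicate conditions met; inactive means mean below 8% and not both replicates reaching 8%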;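 further: cells transiently co-express mutant CFTR-F508del with the halide-sensitive YFP; corrector assay measuring rescue of mutant channel to the surface after 24 h compound exposure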
RAD54 branch – inhibitors of human RAD54 branch migration, primary screen, biochemical, fluorescence, single point. DNA repair and recombination protein RAD54-like (Homo sapiens), Q92698. RAD54 Holliday junction branch migration, FAM/BHQ fluorescence. inhibition, % at 10.4 µM. 360,000 tested, 0.14% active;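 active means mean normalized replicate activity at least 40 and at least half of replicates scoring 40 or more; inconclusive means only one of the two criteria met; inactive means mean below 40 and under half of replicates reaching 40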;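 further: 0% = median of neutral control wells and 100% = median of positive control wells; inhibitors cause a drop in the FAM fluorescence signal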
LGR2 antag – inhibitors of bursicon-induced LGR2 CRE-luciferase signal, primary screen, cell-based, HEK293, CRE-luciferase reporter, bursicon stimulation; Drosophila bursicon receptor LGR2 (rickets); inhibition, % at 9.99 µM; bursicon-stimulated, 4 h; 380,000 tested, 0.35% active; AID 720647, 2013;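 active means drop in luminescence signal, shown as inhibition above about 50% in the replicate tests, limit read from the data, passing the limit was not always enough; inconclusive means probably only some replicates passing the limit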;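 further: agonist challenge used bursicon conditioned medium at about half maximal strength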
Rad54 DNA ctr – DNA binding of candidate compounds, dose response, artefact control for RAD54 inhibitor project, biochemical, fluorescence polarization, cherry-pick; shares compounds with RAD54 branch; Acridine orange-DNA displacement, 20 min; AID 651673, 2012; AC50, µM (series often up to 35 µM), without a hit: top-dose activity change, negative = DNA binding; 460 tested, 8% active;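 active means signal drop giving an AC50 within twice the top valid tested concentration of each sample, actives reach about 35 µM in these data; inactive means activity opposite to expected, plus the rest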;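 further: polarization loss reports compound binding to salmon sperm DNA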
* marks the source's active call; other numbers are inactive results.

Screening CCC(CC)c1nc(C#N)c(NCc2ccccc2)o1 returned GSIS activator -6, RAD54 branch -8 and LGR2 antag -7.
For COc1cc2[nH]c3c(=O)n(CCN4CCCCC4)cnc3c2cc1OC the results were RAD54 branch 55* and Rad54 DNA ctr -15%.
For O=C(CCC(=O)N1CCOc2ccccc21)NCCCc1ccccc1 the results were EWS-Fli inh 2, RAD52 inh -7, GSIS activator 5, F508del corr -2, RAD54 branch -4 and LGR2 antag -14.
For COc1ccc(CNC(=O)C(c2ccco2)N(Cc2ccccc2)C(=O)Cc2cccs2)cc1 (stereo not drawn) the results were RAD54 branch 3.
For Cc1cccc(C)c1OC(=O)c1ccccc1 the results were EWS-Fli inh -11, RAD52 inh -35, GSIS activator 8, F508del corr 3, RAD54 branch 13 and LGR2 antag 9.
For Cc1cc(NC(=O)COC(=O)c2oc3c(ccc4ccccc43)c2C)no1 the results were EWS-Fli inh 6, RAD52 inh -14, GSIS activator 43*, RAD54 branch 0 and LGR2 antag 3.
For CC(=O)Nc1ccc(S(=O)(=O)Nc2cccc(-c3csc(C)n3)c2)cc1 the results were EWS-Fli inh 3, RAD52 inh -13, F508del corr 0 and RAD54 branch 4.
`COc1ccc(CSC2=NCCN2)cc1Cl` gave GSIS activator 9, RAD54 branch 7 and LGR2 antag -3.
For COc1ccc(F)cc1C(=O)C1CCCN(C(=O)CSc2ccccn2)C1 (stereo not drawn) the results were EWS-Fli inh 3, RAD52 inh -6, GSIS activator 22, F508del corr 2, RAD54 branch -1 and LGR2 antag -18.
`COc1cccc(-c2nc(NCCN3CCOCC3)c3ccccc3n2)c1O` gave RAD54 branch 109* and Rad54 DNA ctr -4%.
Screening C[C@H](NC(=O)C[C@H]1CC[C@H](NC(=O)C2CCOCC2)[C@@H](CO)O1)c1ccccc1 returned EWS-Fli inh -4, RAD52 inh 8, GSIS activator 8, F508del corr 2, RAD54 branch -5 and LGR2 antag -2.
For C=C1C(=O)[C@]23C[C@H]1CCC2[C@@]1(C)C(C[C@@H]3O)[C@](C)(C(=O)OC)CC[C@@H]1O (stereo partly drawn) the results were EWS-Fli inh 59*, RAD52 inh -12, GSIS activator 87*, F508del corr -22, RAD54 branch -1 and LGR2 antag 69*.
`Cc1cc(C(=O)COC(=O)c2ccncc2)c(C)n1Cc1ccco1` gave EWS-Fli inh -7, RAD52 inh -39, GSIS activator 4, F508del corr -3, RAD54 branch 1 and LGR2 antag -27.
O=C(CN1c2cccc3cccc(c23)S1(=O)=O)N1CCCCC1 was read as EWS-Fli inh -7, RAD52 inh -21, GSIS activator -1, F508del corr 1, RAD54 branch 2 and LGR2 antag 15.
Screening CC(=O)N1CCCCN2[C@H](CO)[C@@H](c3ccc(C#Cc4ccccc4F)cc3)[C@H]2C1 returned EWS-Fli inh -7, RAD52 inh 12, GSIS activator -3, F508del corr 2, RAD54 branch 2 and LGR2 antag -3.
`CCc1ccc(/C=C2\SC(=S)N(CCCC(=O)Nc3nccs3)C2=O)cc1` gave GSIS activator 121*, RAD54 branch -1 and LGR2 antag 10.
O=C(c1ccccc1)c1coc2ccc(O)c(CN3CCOCC3)c12 was read as RAD54 branch 4.
Cc1ccc2[nH]c(=O)c3cc(C(=O)NCCN4CCN(C)CC4)sc3c2c1 was read as EWS-Fli inh -5, RAD52 inh 26, GSIS activator 8, F508del corr -2, RAD54 branch 57*, LGR2 antag -19 and Rad54 DNA ctr -13%.
O=C(O)c1ccc2c(=O)n3c(nc2c1)/C(=C/c1ccc(C(F)(F)F)cc1)CC3 was read as EWS-Fli inh 7, RAD52 inh -4, GSIS activator -13, F508del corr 0, RAD54 branch -5 and LGR2 antag 2.
CC(C)Oc1ccc(CNC(=O)c2ccc3c(c2)N(C)CCS3)cc1 was read as EWS-Fli inh -5, RAD52 inh -19, GSIS activator -8, F508del corr -8, RAD54 branch -8 and LGR2 antag -20.
`CCCCc1nc2sc3c(SCC(=O)NCc4ccco4)ncnc3c2c2c1CCC2` gave RAD54 branch -10.
CC(N)c1csc(Nc2nncc3ccccc23)n1 (stereo not drawn) was read as EWS-Fli inh -22, RAD52 inh 40, GSIS activator 13, F508del corr 2, RAD54 branch 70*, LGR2 antag -35 and Rad54 DNA ctr -1%.
COc1ccc(C(=O)Nc2ccc3nc(N4CCN(C)CC4)cc(C)c3c2)c(OC)c1 was read as EWS-Fli inh 43, RAD52 inh 31, GSIS activator 37, F508del corr 4, RAD54 branch 51*, LGR2 antag -3 and Rad54 DNA ctr 7%.
For O=c1c(Cl)c(N2CCCCC2)cnn1-c1nc2ccccc2[nH]1 the results were RAD54 branch -15.
`O=C(Nc1cccc(F)c1)N1CCCCN2[C@@H](CO)[C@@H](c3ccc(-c4ccccc4F)cc3)[C@@H]2C1` gave EWS-Fli inh 43, RAD52 inh 2, GSIS activator -9, F508del corr -1, RAD54 branch -6 and LGR2 antag 12.
Screening Cc1c(Cl)cccc1NC(=O)Cn1cc(C(F)(F)F)cc(Cl)c1=O returned EWS-Fli inh -9, RAD52 inh -14, GSIS activator 3 and LGR2 antag -6.
C=C(NC(=O)C(=C)NC(=O)c1csc(C2=NC3c4csc(n4)C4NC(=O)c5csc(n5)C(C(C)(O)C(C)O)NC(=O)C5CSC(=N5)/C(=C/C)NC(=O)C(C(C)O)NC(=O)c5csc(n5)C3(CC2)NC(=O)C(C)NC(=O)C(=C)NC(=O)C(=C)NC(=O)C(C(C)C)NC2C=Cc3c(C(C)O)cc(nc3C2O)C(=O)OC4C)n1)C(N)=O (stereo not drawn) was read as EWS-Fli inh 74*, RAD52 inh -6, GSIS activator -8, F508del corr -3 and LGR2 antag -7.
Screening COc1ccc(C#Cc2ccc([C@H]3[C@H](CO)N4CCCCN(C(=O)Nc5cccc(F)c5)C[C@@H]34)cc2)cc1 returned EWS-Fli inh 27, RAD52 inh -27, F508del corr -4 and RAD54 branch 27.
For COc1ccc(NC(=O)Nc2nc(C(N)CC(C)C)cs2)cc1 (stereo not drawn) the results were EWS-Fli inh 6, RAD52 inh 0, GSIS activator -22, F508del corr -1, RAD54 branch 10 and LGR2 antag 9.
For O=c1c2ccccc2sc2ccc(NCCCN3CCOCC3)cc12 the results were EWS-Fli inh -72, RAD52 inh -7, GSIS activator -3, F508del corr 0, RAD54 branch 51*, LGR2 antag -105 and Rad54 DNA ctr -29%.

Source: PubChem
